Coupling enz: qHTS Assay for Inhibitors of Fructose-1,6-bisphosphate Aldolase from Giardia Lamblia: Coupling assay counterscreen | actives 0.67% (n = 290,000) | AID 2472, 2010 | activity change, negative = inhibition, % at 58.2 µM, hits read low | coupling enzyme system counterscreen, AmpLite Red fluorescence; in the data active = activity change below about -30%
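Counterscreen lacking aldolase: glyceraldehyde-3-phosphate coupling-enzyme reagent preincubated 10 min at RT with compound (at 57.5 uM final), then substrate/coupling system with AmpLite Red added; fluorescence read at 525/598 nm after 20 min RT.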
Tau fibril ThT: qHTS for Inhibitors of Tau Fibril Formation, Thioflavin T Binding; Microtubule-associated protein tau (Homo sapiens), P10636; recombinant tau K18 P301L, heparin-induced fibrillization, ThT fluorescence; Potency, µM (doses to about 57.4 µM), hits mostly inhibitors; actives 2.1% (n = 270,000); AID 1460, 2008; also: nearly all actives have a fitted effect of over 55% in size
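In this qHTS, human K18 P301L tau is incubated with compound and heparin for 6 hr at 37 C, and Thioflavin T fluorescence then reports fibril load.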
Tau FP inhib: qHTS for Inhibitors of Tau Fibril Formation, Fluorescence Polarization. actives 0.39% (n = 280,000). AID 1468, 2008. K18 P301L tau heparin fibrillization, Alexa594 FP, 6 h. Potency, µM (doses to about 57.7 µM), hits mostly inhibitors; also: nearly all actives have a fitted effect of over 55% in size
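Heparin (20 uM) drove fibril formation of recombinant tau K18 P301L, 15 uM unlabeled with 0.24 uM Alexa 594 label, for 6 hr at 37 C in 100 mM sodium acetate pH 7. Fluorescence polarization (555/632 nm) read 1 hr after 30 uM ThT.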
USP1 inh: Inhibitors of USP1/UAF1: Primary Screen | Ubiquitin carboxyl-terminal hydrolase 1 (Homo sapiens), O94782 | recombinant USP1/UAF1, Ub-Rhodamine cleavage fluorescence | Potency, µM (series often up to 57.1 µM), most hits filed as inhibitors | actives 0.23% (n = 390,000) | AID 743255, 2014; also: nearly all actives have a fitted effect of over 60% in size
Target sequence (O94782 whole entry, looked up): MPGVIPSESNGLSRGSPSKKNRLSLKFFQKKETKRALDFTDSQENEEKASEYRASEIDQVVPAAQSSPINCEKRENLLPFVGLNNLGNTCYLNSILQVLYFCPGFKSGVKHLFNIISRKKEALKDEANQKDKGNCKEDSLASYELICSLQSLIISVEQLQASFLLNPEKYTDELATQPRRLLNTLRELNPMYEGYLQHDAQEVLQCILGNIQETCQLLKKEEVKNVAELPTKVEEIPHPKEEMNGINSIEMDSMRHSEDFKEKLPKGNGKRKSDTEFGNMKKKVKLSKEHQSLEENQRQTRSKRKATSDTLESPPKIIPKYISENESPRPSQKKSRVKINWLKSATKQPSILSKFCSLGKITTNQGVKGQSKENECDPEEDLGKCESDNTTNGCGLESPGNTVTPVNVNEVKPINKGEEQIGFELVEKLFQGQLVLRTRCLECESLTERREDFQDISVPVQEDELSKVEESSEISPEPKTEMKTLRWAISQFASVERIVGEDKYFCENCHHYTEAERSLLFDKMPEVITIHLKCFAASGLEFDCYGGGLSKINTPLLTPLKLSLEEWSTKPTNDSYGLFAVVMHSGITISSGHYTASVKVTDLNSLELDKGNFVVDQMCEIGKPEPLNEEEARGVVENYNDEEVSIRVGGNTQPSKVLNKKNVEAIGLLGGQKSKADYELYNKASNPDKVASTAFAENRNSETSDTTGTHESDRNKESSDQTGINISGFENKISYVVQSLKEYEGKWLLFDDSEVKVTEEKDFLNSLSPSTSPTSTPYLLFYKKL
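In this screen, compounds sit with the deubiquitinase complex (1nM) for 15 min at room temperature before Ub-Rho is added at 150nM final. Fluorescence rise is then followed for 6 reads every 60 seconds.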
Tau fluor counter: Counterscreen qHTS for Inhibitors of Tau Fibril Formation, Fluorescence Polarization; tau K18 P301L (four-repeat tau fragment) Alexa594 fluorescence, heparin fibrillization; AID 1463, 2008; actives 0.93% (n = 280,000); Potency, µM (top dose mostly 57.7 µM); also: nearly all actives have a fitted effect of over 55% in size
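Human K18 P301L tau (15 uM unlabeled plus 0.24 uM Alexa 594-labeled, final) in 100 mM sodium acetate pH 7 was mixed with compound and 20 uM heparin and incubated 6 hr at 37 C.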
Of the large screens only hits and unclear results are named; the others gave an inactive call; [ ] = dose if it differs, or a comment. Rows were chosen to be rich in hits. Some 2.3% of all compounds tested hit in one or more screens of this group. Unless noted, calls follow the shape of the dose curve; as a rule, active = well fitted curve in the direction sought with a large enough effect; inconclusive = small, poorly fitted or top-dose-only effect, or another doubt; inactive = no such curve, though single readings can be large; an effect the other way counts as inactive or inconclusive.

Cc1cc(-c2nc3ncccc3o2)ccc1NC(=O)c1ccc(Br)cc1	Tau fibril ThT inconclusive (no result: Coupling enz)
Cc1ccc2[nH]cc(C(c3ccccc3)c3ccc(C)s3)c2c1 (centres undefined)	Tau fluor counter 10µM[quencher] (no result: Coupling enz)
COc1ccccc1Oc1ccc(N/C=C/C(=O)c2ccco2)cc1	Tau fibril ThT inconclusive, USP1 inh inconclusive, Tau fluor counter inconclusive
CCOC(=O)c1c2c(n(-c3ccc(OC)cc3)c1C)C(=O)C(=O)c1ccccc1-2	USP1 inh 1.78µM (no result: Coupling enz, Tau fibril ThT, Tau FP inhib, Tau fluor counter)
CCc1ccc2[nH]c(O)c(N=Nc3nc(-c4ccccc4)cs3)c2c1	Tau fibril ThT 4.47µM, Tau fluor counter inconclusive
CC(=O)Nc1ccc(N/C=C/C(=O)c2ccco2)cc1	Tau fibril ThT 10µM
C[C@H]1Cc2c(-c3ccccc3)nc3c(c2CO1)CN(C(=O)Nc1cccc(C#N)c1)CC3	none (no result: USP1 inh)
Oc1[nH]c2ccccc2c1N=NC(=S)N1CCOCC1	Tau fibril ThT 8.9µM
NS(=O)(=O)c1cccc(NC(=O)CN2CCC(Cc3ccccc3)CC2)c1	none
O=C(N/N=C\c1ccc(-c2ccccc2[N+](=O)[O-])o1)C1COc2cc3ccccc3cc2O1 (centres undefined)	Tau fibril ThT 11.2µM, Tau FP inhib inconclusive, Tau fluor counter inconclusive
CC(=O)Nc1ccc(C2=NNC(=Nc3ccc(S(=O)(=O)N4CCOCC4)cc3)SC2)cc1	Tau fibril ThT 4.47µM, Tau FP inhib inconclusive, USP1 inh 15.8µM, Tau fluor counter 15.8µM[quencher]
O=C1OC(/C=C/c2ccccc2)=NC/1=C\c1cccnc1	none
O=C1C2CCCCN2C(=O)N1CCCN1CCN(c2ccc(F)cc2)CC1 (centres undefined)	none (no result: Tau fibril ThT, Tau FP inhib, Tau fluor counter)
Cc1ccc(OCC(=O)N(Cc2sccc2C)C2CCS(=O)(=O)C2)cc1 (centres undefined)	none (no result: Coupling enz)
Cc1ccc(-c2[nH]c3ccccc3c2SCCNC(=O)c2ccc(S(=O)(=O)N(C)C)cc2)cc1	Tau fluor counter inconclusive (no result: Coupling enz)
COc1ccc(C(=O)Nc2cccc([N+](=O)[O-])c2)cc1Br	none (no result: Coupling enz, Tau fibril ThT, Tau FP inhib, Tau fluor counter)
CCc1ccc(OCC(=O)N(Cc2ccc(C)o2)C2CCS(=O)(=O)C2)cc1 (centres undefined)	none (no result: Coupling enz)
Cc1cc(Nc2cccc(C(F)(F)F)c2)nc2ccc(NC(=O)c3ccc(N(C)C)cc3)cc12	Tau fibril ThT 3.55µM, Tau fluor counter 3.55µM[quencher] (no result: Coupling enz)
CCc1cccc(NC(=O)C2CCCN2S(=O)(=O)c2ccc3nc(-c4ccccc4)[nH]c3c2)c1 (centres undefined)	Tau FP inhib 31.6µM, Tau fluor counter 14.1µM[quencher] (no result: Coupling enz)
CCOC(=O)c1c(C)nc2c(c1-c1cc(OC)ccc1OC)C(=O)c1ccccc1-2	none
COC(=O)C1=C(C)N=C2SC(C#N)=C(N)N2C1c1ccc(OCc2ccccc2)cc1 (centres undefined)	Tau fibril ThT inconclusive, Tau FP inhib inconclusive, Tau fluor counter 7.9µM[quencher]
CN(C(=S)Nc1ccccc1)c1ccccc1	none
O=S(=O)(c1ccc(F)cc1)c1snnc1-c1ccccc1	Coupling enz -30.5, Tau fibril ThT inconclusive
CCOC(=O)c1cccc(NC(=O)NCc2ccc3c(c2)CCN3C(=O)CC)c1	Tau fibril ThT inconclusive, Tau FP inhib inconclusive, Tau fluor counter 18µM[quencher] (no result: Coupling enz)
CCOC(=O)C(NC(=O)NC1CCCCC1)(c1ccccc1)C(F)(F)F (centres undefined)	Tau FP inhib inconclusive
NC(=O)C1CCN(c2oc(-c3ccccc3F)nc2S(=O)(=O)c2ccc(Cl)cc2)CC1	Tau fibril ThT inconclusive
COc1ccc(NC(=O)C2CCC(C(C)(C)C)CC2)cc1S(=O)(=O)N1CCOCC1 (centres undefined)	none (no result: Coupling enz, Tau fibril ThT, Tau FP inhib, Tau fluor counter)
O=S(=O)(NNc1nccc(C(F)(F)F)n1)c1cccc(Cl)c1Cl	Tau fibril ThT 22µM, Tau FP inhib inconclusive
O=C1C(=C2SCCCS2)CC/C1=C\c1ccc(F)cc1	Tau fibril ThT 1.1µM
COc1ccc(-c2nc3ccc([N+](=O)[O-])cc3[nH]2)cc1	Tau fibril ThT 11.2µM, Tau fluor counter inconclusive
CCOc1ccccc1NC(=O)Cn1cnc2sc(C)c(S(=O)(=O)N3CCC(C)CC3)c2c1=O	none (no result: Coupling enz)
CCOc1ccc(NC(=S)NNC(=S)Nc2cccc(C(F)(F)F)c2)cc1	Tau fibril ThT 32µM, Tau FP inhib inconclusive, Tau fluor counter 28µM[quencher]
COC(=O)C1(C(=O)OC)CC2=CC(CC2=O)Cc2ccccc2[C@@H]1C[N+](=O)[O-] (some centres undefined)	none (no result: USP1 inh)
